Compound activity as filed in PubChem.
TDP1 inh: blocks human tyrosyl-DNA phosphodiesterase 1 | recombinant TDP1, AlphaScreen DNA substrate cleavage | Potency, µM (doses to about 130 µM), without a hit: at the highest dose activity change, negative = inhibition, usual class: inhibitors | hit rate 0.28% among 350,000; note: nearly all actives have a fitted effect of over 40% in size
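Compounds were preincubated with Tdp1 (1 nM final) for 15 min at room temperature before substrate (15 nM final) started a 5 min reaction; beads (10 ug/ml final) were then added for 10 min before AlphaScreen detection.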
DT40 TDP1 no CPT: qHTS for Inhibitors of human tyrosyl-DNA phosphodiesterase 1 (TDP1): qHTS in cells in absence of CPT. DT40 Tdp1-/- hTDP1 cells, no CPT, ATP luminescence, 48 h. Potency, µM (titrated, usually from 46.2 µM), for the others: top-dose activity change, negative = growth inhibition, hits mostly inhibitors. hit rate 15% among 420,000. AID 686978, 2013; note: nearly all actives have a fitted effect of over 55% in size
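Seeded 400 DT40-hTDP1 cells/well (vehicle DMSO, no 20 nM CPT); pinned compounds; ≥48 hr at 37 °C; CellTiter-Glo luminescence as viability measure.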
DT40 TDP1 CPT: DT40-hTDP1 cell growth loss with CPT | Potency, µM (highest dose often 46.2 µM), without a hit: top-dose activity change, negative = growth inhibition, actives largely listed as inhibitors | hit rate 12% among 420,000 | AID 686979 | chicken DT40 Tdp1-/-;hTDP1 cells + 20 nM CPT, ATP luminescence, 48 h; note: nearly all actives have a fitted effect of over 55% in size
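Cell growth measured by CellTiter-Glo luminescence after a minimum 48 h, 37 C compound exposure with 20 nM CPT in Tdp1-knockout DT40 cells stably expressing hTDP1, seeded 400/well; qHTS titration format.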
PLK1 PBD inh: blocks phosphopeptide binding to human PLK1 polo-box domain; Plk1 PBD binding of FITC phosphopeptide, fluorescence polarization; P53350; hit rate 2.8% among 360,000; Potency, µM, without a hit: max response, negative = inhibition, actives largely listed as inhibitors; note: series mostly up to about 57 µM; nearly all actives have a fitted effect of over 65% in size
GCN5L2 inh: inhibitors of human GCN5L2 histone acetyltransferase; Q92830; GCN5L2 HAT assay, ThioGlo1 CoA-SH fluorescence; Potency, µM (highest dose often 58.9 µM), for the others: at the highest dose activity change, negative = inhibition, hits mostly inhibitors; hit rate 0.21% among 390,000
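Fluorescence readout, Ex340nm/Em540nm: ThioGlo1 (50uM final) reacts with free CoA thiol released as 20nM GCN5L2 acetylates H3(1-25) peptide (75uM) using acetyl-CoA (70uM). Compound and enzyme sat 15 min beforehand; 20 min room-temperature reaction.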
VDR inhibitor: blocks the human vitamin D receptor | VDR-SRC2-3 peptide fluorescence polarization, 2 h | Potency, µM, for the others: max response, negative = inhibition, usual class: inhibitors | hit rate 0.93% among 400,000 | AID 504847
Target sequence (P11473 whole entry, looked up): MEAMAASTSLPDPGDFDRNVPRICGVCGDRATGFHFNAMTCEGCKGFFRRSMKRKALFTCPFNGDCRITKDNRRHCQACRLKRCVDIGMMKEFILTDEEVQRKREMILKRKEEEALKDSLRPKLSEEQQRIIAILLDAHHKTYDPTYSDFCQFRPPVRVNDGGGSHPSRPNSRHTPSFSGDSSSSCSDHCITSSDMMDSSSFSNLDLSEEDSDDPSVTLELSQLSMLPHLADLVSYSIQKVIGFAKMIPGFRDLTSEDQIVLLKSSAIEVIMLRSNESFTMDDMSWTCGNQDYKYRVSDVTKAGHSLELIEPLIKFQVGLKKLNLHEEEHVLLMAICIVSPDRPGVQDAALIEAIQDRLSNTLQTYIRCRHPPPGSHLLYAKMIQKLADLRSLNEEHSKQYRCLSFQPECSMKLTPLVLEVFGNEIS
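FP read-out; VDR + SRC2-3 coactivator peptide; 23 nl compound by pintool; 2 h RT incubation; reagents held at 4 deg C, protected from light.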
* marks the source's active call; other numbers are inactive results; ? = inconclusive; . = not tested or not shown; [ ] = remark or other dose. The list is not random: actives were taken first. Their share in the collection is about 18%. Calls come from the whole dose curve; as a rule, active = well fitted curve in the direction sought with a large enough effect; inconclusive = small, poorly fitted or top-dose-only effect, or another doubt; inactive = no such curve, though single readings can be large; an effect the other way counts as inactive or inconclusive. % is set by controls: 0 for no effect and ±100 for the full control effect; potency is the fitted concentration of half-maximal effect.

SMILES	TDP1 inh	DT40 TDP1 no CPT	DT40 TDP1 CPT	PLK1 PBD inh	GCN5L2 inh	VDR inhibitor
Cc1ccc(S(=O)(=O)Nc2ccc3c(c2)OCCO3)cc1	-7.7%	?	-25.0%	-12.0%	-5.3%	2.9%
COC(=O)c1ccc(OCC2c3cc(OC)c(OC)cc3CCN2C(=O)c2ccco2)cc1 (stereo not given)	4.0%	20.6µM*	23.1µM*	-8.1%	-6.4%	21.1%
Cc1ccc(Cc2c(-c3ccc(Cl)cc3)nc3c(C)cc(Br)cn23)cc1	.	16.4µM*	23.1µM*	-23.5%	.	.
CC1CCN(CC(=O)N2c3ccccc3CC2C)CC1 (stereo not given)	6.3%	-10.6%	2.6%	4.5%	-13.8%	-12.5%
CC1CCC/C=C/C(=O)c2c(O)cc(O)cc2CC(=O)O1 (stereo not given)	.	4.11µM*	4.61µM*	?	?	?
COc1ccc(C(NC(C)=O)c2cc(Cl)c3cccnc3c2O)cc1OC (stereo not given)	-5.0%	4.61µM*	7.31µM*	-3.4%	-9.3%	9.3%
COc1cc(C(C)=O)ccc1COc1ccc(C(=O)OCC(=O)NC2CCS(=O)(=O)C2)cc1OC (stereo not given)	4.3%	20.6µM*	?	-1.7%	1.0%	-7.4%
CCN1C(=O)[C@H]2[C@@H](c3ccc(-c4ccc(F)cc4)c(OC)c3)N3CCCC[C@@]3(C(=O)OC)[C@H]2C1=O	-0.1%	16.4µM*	23.1µM*	0.2%	-7.1%	-23.3%
COc1ccc(C2=CC3=C(Br)C(=O)C(C)(OC(=O)c4cnc5ccccc5n4)C(=O)C3=CO2)cc1 (stereo not given)	6.2%	.	.	.	.	0.1%
CC1CCC2C(=O)N3C(CCC(C)[C@@H]3c3ccc(-c4ccco4)cc3)C(=O)N2C1c1cccc(N2CCCC2=O)c1 (stereo not given in full)	-3.7%[21 µM]	.	.	.	.	.
CSCCNC(=O)Nc1c(-c2c(Cl)cccc2Cl)noc1C	0.0%	-1.9%	6.6%	2.9%	-3.5%	6.0%
N#CCCN1CCN(C(=S)c2ccc(-c3ccc(Cl)c(Cl)c3)o2)CC1	8.3%	?	25.9µM*	10.6µM*	-8.3%	-11.2%
COc1ccc(-c2cnc3c(NC=O)cc(-c4cccc(NS(C)(=O)=O)c4)cn23)cc1OC	.	3.66µM*	4.61µM*	-6.8%	.	.
COc1ccc(-c2nc(NC(=O)C3CC(=O)N(Cc4ccco4)C3)sc2C)cc1 (stereo not given)	7.5%	11.6µM*	16.4µM*	-17.7%	-6.5%	-24.8%
Cc1c(Cl)cccc1NC(=O)c1oc2ccc(S(=O)(=O)N3CCCCCC3)cc2c1C	5.2%	8.2µM*	?	.	-2.0%	2.5%
CCC(=O)O[C@]1(C(=O)CCl)[C@@H](C)C[C@H]2[C@@H]3C[C@H](F)C4=CC(=O)C=C[C@]4(C)[C@@]3(F)[C@@H](O)C[C@@]21C	.	18.8µM*	?	.	.	.
CCc1cc2c3c(c1)C(C)CC(C)(C)N3C(=O)/C2=C1\SC(=O)NC1=O (stereo not given)	9.6%	?	8.0%	29.9µM*	-0.1%	0.0%
NC(=O)c1c(NC(=O)CS(=O)(=O)c2ccc(Cl)cc2)sc2c1CCCCC2	5.2%	16.4µM*	23.1µM*	.	-12.7%	5.7%
CCOC(=O)c1ccc(OCC2c3cc(OC)c(OC)cc3CCN2C(=O)c2ccc(S(=O)(=O)N3CCCC3)cc2)cc1 (stereo not given)	5.2%	?	?	.	-8.6%	3.5%
C[C@H]1COC(=O)[C@@H](CC(=O)OC(C)(C)C)C/C=C\C[C@H](CC(=O)NCCO)C(=O)N1	0.0%	-10.3%	2.4%	1.1%	-4.4%	-16.2%
CC(C)NC(=O)C1(C)CCN1C(=O)c1cccc(F)c1 (stereo not given)	.	-16.9%	-4.2%	0.0%	.	.
COc1ccccc1CNc1nc(NCCOc2ccccc2Cl)c2sccc2n1	.	11.6µM*	10.3µM*	1.8%	.	.
CCC(CC)NC(=O)/C=C/c1ccccc1Cl	3.4%	?	?	29.9µM*	0.9%	50.1µM*
Cc1ccc2nc(SCC(=O)NNC(=O)c3ccccc3)[nH]c2c1	-3.2%	-4.9%	-12.8%	-1.9%	-6.0%	-6.4%
O=C(OCc1nnc(-c2ccccc2)o1)C1CC(=O)N(Cc2ccco2)C1 (stereo not given)	2.7%	-16.5%	-18.4%	-18.6%	-8.0%	-19.0%
SMILES	TDP1 inh	DT40 TDP1 no CPT	DT40 TDP1 CPT	PLK1 PBD inh	GCN5L2 inh	VDR inhibitor
Cc1ncc([N+](=O)[O-])n1Cc1ccccc1	-2.7%	-13.6%	-10.2%	-9.7%	-1.8%	-11.1%
COc1ccccc1NC(=O)C1=C(C)Nc2nc(-c3ccco3)nn2C1c1cccc(C)c1 (stereo not given)	.	?	18.4µM*	.	-4.6%	-12.9%
CC(c1ccccc1)c1nnc(NC(=O)c2ccc3c(c2)OCO3)s1 (stereo not given)	3.1%	18.4µM*	?	4.6%	-5.6%	14.5%
CCOc1ccc(S(=O)(=O)N2CCCC(C(=O)N3CCCC3)C2)cc1 (stereo not given)	1.8%	?	-4.0%	1.5%	0.0%	-12.8%
O=c1oc(-c2ccccc2)cc(Cl)c1Cl	.	1.84µM*	1.64µM*	10.6µM*	0.0%	-23.2%
N#Cc1ccccc1OCC(=O)NNC(=O)CCC1CCCC1	0.3%	-8.6%	0.5%	5.5%	-1.6%	2.2%
CC1CC(Nc2ccccc2)c2ccccc2N1C(=O)c1ccccc1F (stereo not given)	.	1.03µM*	1.84µM*	-13.4%	-14.9%	-9.1%
CSCCC(NC(=O)COc1ccccc1)C(=O)N1CCOCC1 (stereo not given)	0.3%	8.0%	-11.0%	-4.2%	-4.9%	5.9%
CC1Cc2ccccc2N1C(=O)CN1CCc2ccccc2C1 (stereo not given)	2.0%	25.9µM*	?	-10.8%	-2.7%	10.7%
CN(C)c1cc(-c2cccc(NS(C)(=O)=O)c2)ncn1	.	-6.1%	-24.9%	.	-13.6%	?
COc1oc(=O)c2cc(N)ccc2c1Cl	20.7%	.	.	.	-10.6%	?
